Shown are actives, neighbours in structure and some others; about 2.4% of the full set was active somewhere.
ANO1 block: inhibitors of mouse TMEM16A calcium-activated chloride channel; AID 588511; 1.2% of 310,000 active; Q8BHY3; HEK293 TMEM16A/YFP iodide influx fluorescence, ionomycin; normalized B-score (activity score, 25-100; higher = stronger inhibition) at 10 µM;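 active means ratio plate-corrected score three or more library SD toward inhibition, starting fluorescence score within five deviations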;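 further: score derived from kinetic fluorescence span divided by baseline fluorescence per well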
TLR9-MyD88 inh: TLR9-MyD88 interaction inhibition | inhibition, % at 4.98 µM | CHO BLA complementation TLR9-MyD88, CCF4 FRET ratio | Q9NR96+Q99836 | AID 504734 | 0.21% of 340,000 active;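 active means inhibition above the mean over all tested compounds plus 3 SD, cut at about 21% in these data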;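 further: 0% = DMSO only wells and 100% = clavulanate BLA inhibitor control wells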
TLR4 MyD88 comp: blocks binding of human TLR4 to MyD88. O00206+Q99836. HeLa CL3-4 TLR4/MyD88 BLA complementation, FRET ratio. inhibition, % at 8.4 µM. 0.18% of 200,000 active; in the data active means inhibition above about 25%;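 further: 0% = vehicle and 100% = reference inhibitor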
NOD2-RIPK2 inh: inhibitors of human NOD2-RIPK2 interaction. 0.38% of 360,000 active. AID 624267. O43353. inhibition, % at 4.98 µM. CHO BLA complementation NOD2-RIPK2, CCF4 ratio; in the data active means inhibition above about 21%;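 further: 0% = vehicle only and 100% = reference blocker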
TMEM16A act: activates or potentiates the mouse TMEM16A chloride channel. B-score at 10 µM. HEK293 TMEM16A/YFP-H148Q/I152L, iodide quench fluorescence; hits give low values. 0.3% of 340,000 active;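 active means fluorescence-ratio B-score plate-corrected deviation score at least 3 library SD below zero, with starting fluorescence score within 5 deviations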;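 further: channel opened by trigger with iodide after compound preincubation; score built on the fluorescence ratio of max minus min over baseline; more negative score means more quench and so TMEM16A activation or potentiation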
m5-HT2A agonist: agonists of mouse serotonin 5-HT2A receptor (HTR2A). P35363. CHO-K1 mHTR2A beta-arrestin complementation, luminescence; percent of 30 µM serotonin response. activation, % at 7.6 µM. 0.66% of 360,000 active;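 active means activation above a run cutoff, the mean activation of all tested compounds plus 3 SD, cut at about 14% in these data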;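 further: 0% = plate median of compound wells and 100% = 30 µM serotonin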
Starred values were filed as active, the others as inactive; i = inactive; x = no result given.

SMILES	ANO1 block	TLR9-MyD88 inh	TLR4 MyD88 comp	NOD2-RIPK2 inh	TMEM16A act	m5-HT2A agonist
CCC(CC)C(=O)c1c[nH]c(C(=O)NCc2cccs2)c1	i	16.8	-2.0	0.6	i	-5.3
C/C(=N\NC(=O)c1ccc(Br)cc1)C1C(=O)c2ccccc2C1=O	100*	4.9	-20.3	-2.3	i	-3.3
Nc1nc2ncc(C(=O)c3cc(Cl)cc(Cl)c3O)cc2s1	i	4.9	x	2.5	i	8.8
COC(=O)C1(C)NC(c2cccs2)C2C(=O)N(c3ccccc3F)C(=O)C21 (configuration not stated)	i	-7.4	-3.6	0.6	x	4.5
CCOc1ccc(CN2CCN(CC(O)Cn3c4ccccc4c4ccccc43)CC2)cc1 (configuration not stated)	i	1.2	1.0	3.7	i	1.7
Cc1nn(-c2ccc(C(F)(F)F)cn2)c(C)c1Oc1ccccc1O	i	1.9	0.7	-1.7	-33.8*	2.8
CC(C(=O)Nc1sccc1C(N)=O)N1C(=O)C2CC=CCC2C1=O (configuration not stated)	i	4.2	-5.8	-1.3	i	4.7
CCOC(=O)/C(=N\Nc1ccc(Cl)cc1)c1csc(Nc2ccccc2)n1	100*	11.7	6.3	-5.0	i	-0.8
COc1ccc(CN2C(=O)C(CC(=O)NC3CCCCC3)CC(C(=O)N(C)C)=C2C)cc1 (configuration not stated)	x	-4.0	x	3.8	x	-2.8
Fc1ccc(Cn2ccc(-c3cnc(-c4ccccc4)s3)n2)cc1	100*	4.4	-4.1	-4.7	i	-1.7
O=C(CCl)NCc1cc(-c2ccc(Cl)cc2)no1	i	5.2	4.2	-1.6	i	7.5
Clc1ccc(OCCCN2CCCCC2)c(Br)c1	i	-5.5	-10.2	-2.4	-14.5*	-5.7
Cc1occc1C(=O)N1CCN(c2ncccn2)CC1	i	-11.3	-2.9	-5.4	-50.4*	1.9
O=C1C[C@H]2[C@H](CO)[C@@H](OC(=O)c3ccc(-c4ccccc4)cc3)C[C@H]2O1	25*	x	x	-11.6	i	1.8
COc1cccc2cc(-c3nnc(SCC(=O)Nc4nc(C)cs4)n3C)oc12	i	-2.1	-9.6	4.4	i	24.7*
CCOC(=O)CCn1nc(-c2ccc(Cl)cc2)cc1N	i	3.6	2.0	4.9	i	-1.2
N#CC1=C(N)NC(SCc2ccccc2)=C(C#N)C12CCCC2	i	-1.3	-12.8	-15.1	-5.09*	-0.1
O=C(CN1CCN(S(=O)(=O)c2ccccc2)CC1)NC(=O)NCc1ccccc1	i	-1.4	-3.9	-4.9	-10.5*	3.7
CC1CC(C)(C)N(C(=O)CN2C(=O)c3ccccc3C2=O)c2ccccc21 (configuration not stated)	i	-6.2	-14.6	8.7	-6.21*	0.0
CC1CCN(C(=O)C2CCN(CC(C)c3ccccc3)CC2)CC1 (configuration not stated)	25*	-11.5	-0.6	-5.2	i	0.4
c1ccc(C(c2nnnn2Cc2ccco2)N2CCN(C3CCCC3)CC2)cc1 (configuration not stated)	i	8.7	17.9	-7.1	i	-7.6
CC1=NN(c2ccccc2)C(=O)/C1=C/c1ccc(Cl)cc1	25*	-4.4	x	5.8	i	1.9
NC(=O)c1ccc(NC(=O)CN2CCOCC2)cc1	i	1.0	x	2.0	i	6.8
CN(C)c1ccc(N=Nc2ccccc2C(=O)OCC(=O)NC2CCCC2)cc1	i	-9.0	-3.0	-3.0	i	-6.3
N#CC1(NC(=O)CSc2nc3ccccc3o2)CCCCC1	x	3.7	x	-8.5	i	-2.4
SMILES	ANO1 block	TLR9-MyD88 inh	TLR4 MyD88 comp	NOD2-RIPK2 inh	TMEM16A act	m5-HT2A agonist
CC(=O)Nc1ccc(Oc2ccc(NC(C)=O)c(NC(C)=O)c2)cc1	i	5.2	-11.9	-6.5	i	-0.9
COc1ccc(C)cc1N1CC(C(=O)Nc2ccccc2N2CCCCC2)CC1=O (configuration not stated)	x	-6.4	x	-1.9	i	-3.9
S=C(NCCSCc1c(Cl)cccc1Cl)Nc1ccccc1	100*	-4.5	12.0	-4.9	i	-7.2
COc1ccc(Cl)cc1C(=O)NCc1ccc2c(c1)OCO2	i	15.6	x	-8.2	i	-2.9
Cc1onc(-c2ccccc2)c1C(=O)NNC(=O)c1ccccc1	x	-8.9	x	2.0	i	1.5
O=C(C1=C(O)C(=O)N(CC2CCCO2)C1c1cccc(Cl)c1)c1ccco1 (configuration not stated)	i	-4.2	x	1.0	i	-3.4
N#C/C(=C\c1ccc(O)c(O)c1)C(=O)Nc1ccccc1	i	1.4	x	1.8	-5.2*	-3.8
Nc1ccc(C2(c3ccc(N)cc3)c3ccccc3C(=O)c3ccccc32)cc1	i	9.5	x	5.2	i	-0.5
O=S(=O)(Nc1nc(-c2sccc2Cl)cs1)c1cc(Cl)ccc1Cl	100*	7.2	7.6	-13.9	i	19.6*
COc1cc(/C=C/C(=O)c2ccc(NS(=O)(=O)c3ccc(C)cc3)cc2)cc(OC)c1O	i	9.6	0.5	0.9	-5.14*	-6.0
Cc1cc(-n2c(C)cc(C(=O)CSc3ccccn3)c2C)no1	x	-5.6	x	-15.0	i	0.4
CN(C(=O)COC(=O)c1cc(F)c(F)cc1Cl)c1ccccc1	i	0.7	x	-1.8	i	4.0
CCCOC(=O)c1ccc(Oc2c(-c3ccc(O)cc3O)n[nH]c2C)cc1	25*	0.3	-0.5	0.5	i	-2.4
COc1cc(/C=N/NC(=O)CCn2c3ccccc3c3ccccc32)ccc1O	25*	1.0	-20.1	-3.2	i	-2.5
CCOC(=O)c1cnn(-c2sc(C(=O)OCC)c(C)c2C(=O)OCC)c1N	100*	-10.5	16.0	9.9	i	3.5
COc1cc(/C=C2/CC/C(=C/c3ccc(O)c(OC)c3)C2=O)ccc1O	i	1.9	x	-10.1	-12.9*	-2.4
FC(F)(F)c1cnc(NNC(=S)Nc2ccc(Cl)cc2)c(Cl)c1	25*	-8.6	5.8	-6.3	i	-9.7
C[C@@H]1CN([C@H](C)CO)C(=O)c2c(c3ccccc3n2C)-c2ccccc2CO[C@H]1CN(C)C(=O)Nc1ccccc1	x	-7.5	x	-1.4	x	0.7
O=c1c2ccccc2nnn1Cc1ccc(F)cc1	100*	8.7	-5.8	-10.6	i	0.7
Cc1onc(-c2ccccc2)c1C(=O)NNC(=S)NC(=O)c1ccc(Cl)cc1Cl	100*	-2.4	-1.7	-12.8	i	2.6
COC(=O)C1=C(C)N(c2ccc(C)c(C)c2)/C(=C/c2ccco2)C1=O	i	3.3	0.9	-3.1	i	18.3*
